Test results as given in the supplement of paper PMC9877034.
Where a name gives a salt, the structure may show the parent alone. Whole data set: some 1,000 compounds, median “cFRET/donor change relative to DMSO, normalised to beta-lapachone positive control (supercomplex I-IV assembly)” near 0.18, cut for the lowest 2% near -1. This is one part of a sample in which the lowest values are shown more often than they occur.

Tested on: C2C12 (NDUFB8-AcGFP / COX8A-DsRed-Monomer FRET reporter)
Experiment: cFRET/donor change relative to DMSO, normalised to beta-lapachone positive control (supercomplex I-IV assembly) (fraction of beta-lapachone effect); higher = more respiratory supercomplex assembly
Conditions: 40 µM; 24 h
Protocol: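 Cells were treated with 40 uM compound for 24 h and imaged on an IN Cell Analyzer 6000. Corrected FRET was divided by donor signal (cFRET/donor) and measured in two replicate experiments. The score is (mean cFRET/donor of compound - mean DMSO) / (mean beta-lapachone 40 uM - mean DMSO). Compounds flagged for prominent cell death, abnormal morphology or decreased cell number were excluded.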

Row | Compound | cFRET/donor change
1 | C[C@@H](O)[C@H]1C(=O)N2C(C(=O)O)=C(SCCNC=N)C[C@H]12 [Imipenem monohydrate] | 0.461
2 | C[C@]12CC[C@@H]3c4ccc(O)cc4C[C@@H](CCCCCCCCC[S+]([O-])CCCC(F)(F)C(F)(F)F)[C@H]3[C@@H]1CC[C@@H]2O (stereo partly drawn) [Fulvestrant] | 0.0846
3 | CNC(=O)[C@H]1O[C@@H](n2cnc3c(NCc4ccc(N)cc4)ncnc32)[C@H](O)[C@@H]1O | 0.125
4 | CCCCCCCCCCCCCCC[C@H](O)[C@H](N)CO (racemic) [DL-erythro-Dihydrosphingosine] | 0.48
5 | O=C1OC(=O)[C@H]2[C@@H]1[C@@H]1CC[C@H]2O1 [Norcantharidin] | 0.251
6 | CS(=O)(=O)c1cccc(CNc2nc(Nc3ccc4c(c3)CCC(=O)N4)ncc2C(F)(F)F)c1 | 2
7 | Cn1c(=O)c2[nH]c(-c3ccc(S(=O)(=O)O)cc3)nc2n(C)c1=O [8-(p-Sulfophenyl)theophylline] | 0.086
8 | CCCCS(=O)(=O)N[C@@H](Cc1ccc(OCCCCC2CCNCC2)cc1)C(=O)O [Tirofiban hydrochloride monohydrate] | 0.174
9 | COc1ccccc1CNC1CCCNC1c1ccccc1 (stereo not drawn) | 0.266
10 | CN(C)CCC(c1ccc(Br)cc1)c1ccccn1 (racemic) [(±)-Brompheniramine maleate] | 0.0175
11 | CN1CCN(CCCN2c3ccccc3Sc3ccc(C(F)(F)F)cc32)CC1 [Trifluoperazine dihydrochloride] | 0.794
12 | O=C1NC(=O)/C(=C\c2ccc3nccnc3c2)S1 | 2.84
13 | COc1cc(/C=C/C(=O)N2CCC=CC2=O)cc(OC)c1OC [Piperlongumine] | -0.315
14 | Fc1ccc2[nH]c(CN3CCN(c4ccccn4)CC3)cc2c1 | 0.168
15 | NC(N)=NC(=O)c1nc(Cl)c(N2CCCCCC2)nc1N [5-(N,N-hexamethylene)amiloride] | 0.351
16 | Oc1cc2c(c(Cl)c1O)CCNCC2c1ccccc1 (racemic) [(±)-6-Chloro-PB hydrobromide] | 2.85
17 | N[C@H](C(=O)O)[C@H](Cc1ccccc1)C(=O)O [L-Beta-threo-benzyl-aspartate] | -0.122
18 | C[C@]12C=CC(=O)C=C1CC[C@@H]1C2=CC[C@]2(C)[C@@H](C(=O)CN3CCN(c4cc(N5CCCC5)nc(N5CCCC5)n4)CC3)CC[C@@H]12 | -1.85
19 | CN(C)CCC(c1ccc(Br)cc1)c1ccccn1 (single isomer, unassigned; (+)) [(+)-Brompheniramine maleate] | 0.114
20 | CN1[C@@H]2CC[C@H]1CC(OC(=O)c1c[nH]c3ccccc13)C2 (stereo partly drawn) [3-Tropanyl-indole-3-carboxylate hydrochloride] | 0.435
21 | CN(C)c1cc2c(Nc3ccc4c(cnn4Cc4ccccc4)c3)ncnc2cn1 | -7.46
22 | Nc1ccn([C@@H]2O[C@H](CO)[C@@H](O)C2(F)F)c(=O)n1 [Gemcitabine hydrochloride] | 0.261
23 | O=c1cc(-c2ccc(O)cc2)oc2cc(O)cc(O)c12 [Apigenin] | -1.74
24 | CCN(c1nc(N)c(C(=O)NC(=N)N)nc1Cl)C(C)C [5-(N-Ethyl-N-isopropyl)amiloride] | -1.88
25 | NCCS(=O)(=O)O [Taurine] | -0.02
26 | C=C(c1ccc(C(=O)O)cc1)c1cc2c(cc1C)C(C)(C)CCC2(C)C [Bexarotene] | 0.499

Row | Compound | cFRET/donor change
27 | COc1ccc(-c2cc(=O)c3c(O)c(OC)c(OC)cc3o2)cc1O [Eupatorin] | 0.395
28 | CC(C)[C@H](N)C(=O)OCC(CO)OCn1cnc2c(=O)[nH]c(N)nc21 (stereo partly drawn) [Valganciclovir hydrochloride hydrate] | -0.064
29 | O=C(c1ccc(OCCCc2c[nH]cn2)cc1)C1CC1 [Ciproxifan hydrochloride] | 0.224
30 | COc1cccc2c1[C@@H]1CN(CCCCn3c(=O)[nH]c4c(sc5ncc(-c6ccccc6)nc54)c3=O)C[C@@H]1CO2 [Fiduxosin hydrochloride] | -1.25
31 | CN(CCOc1ccc(NS(C)(=O)=O)cc1)CCc1ccc(NS(C)(=O)=O)cc1 [Dofetilide] | 0.532
32 | O=c1c(-c2ccc(O)cc2)coc2cc(O)ccc12 [Daidzein] | 0.201
33 | CN(C)c1nc(N)c(C(=O)NC(=N)N)nc1Cl [5-(N,N-Dimethyl)amiloride hydrochloride] | 0.174
34 | CN(C)c1ccccc1CN1CCCN(Cc2ccccc2N(C)C)C1c1ccncc1 | 0.598
35 | COc1ccc(CCn2nnnc2C2(c3ccc(C)cc3)CC2)cc1 [Mephetyl tetrazole] | 0.388
36 | COc1cc2ncnc(Nc3cccc(Cl)c3)c2cc1OC [Tyrphostin AG 1478] | 0.19
37 | NC(=O)C1=CN(C2OC(COP(=O)(O)OP(=O)(O)OC[C@H]3O[C@@H](n4cnc5c(N)ncnc54)C(OP(=O)(O)O)[C@H]3O)C(O)C2O)C=CC1 (stereo partly drawn) [NADPH tetrasodium] | -0.198
38 | CC(C)(C=O)Cc1cc(C(C)(C)C)c(O)c(C(C)(C)C)c1 | 0.29
39 | Cc1cccc(-c2[nH]ncc2-c2ccc3ncccc3n2)n1 | 0.0385
40 | O=C1Nc2ccc(I)cc2/C1=C/c1cc(Br)c(O)c(Br)c1 | -3
41 | Nc1ccc(-c2ccc3ccccc3n2)cc1 [BF-170 hydrochloride] | -0.429
42 | CCCCCc1ccc(/C=C/C(=O)Nc2cc(Cl)ccc2C(=O)O)cc1 | 0.0865
43 | COc1cc2nc(N(C)CCCNC(=O)C3CCCO3)nc(N)c2cc1OC (stereo not drawn) [Alfuzosin hydrochloride] | 0.0541
44 | CC1=C(C)C(=O)C(CCCCC#CCCCC#CCO)=C(C)C1=O | 0.121
45 | NC(=S)c1ccc[n+]([C@@H]2O[C@@H](COP(=O)([O-])OP(=O)(O)OC[C@H]3O[C@@H](n4cnc5c(N)ncnc54)C(OP(=O)(O)O)[C@H]3O)C(O)C2O)c1 (stereo partly drawn) [Thio-NADP sodium] | -0.317
46 | NS(=O)(=O)c1nn2cc(-c3ccccc3)nc2s1 | -0.298
47 | COC(=O)C(C)(N)Cc1ccc(O)cc1 (racemic) [alpha-Methyl-DL-tyrosine methyl ester hydrochloride] | 0.302
48 | Cn1c(=O)c2[nH]c(C3CCCC3)nc2n(C)c1=O [8-Cyclopentyl-1,3-dimethylxanthine] | 0.158
49 | NCC(O)c1ccc(O)c(O)c1 (racemic) [(±)-Norepinephrine (+)bitartrate] | -0.03
50 | CCOc1ncc(S(=O)(=O)N2CCN(CC)CC2)cc1-c1nc(=O)c2nn(CCOC)c(CC)c2[nH]1 [Gisadenafil besylate salt] | 0.0753
51 | c1ccc(C(NCCNC(c2ccccc2)c2ccccc2)c2ccccc2)cc1 | 0.0957
52 | Nc1nc2ccc(Cl)cc2c2nc(-c3ccco3)nn12 | 0.163

Row | Compound | cFRET/donor change
53 | CS(=O)(=O)c1ccc(-n2nc(C(F)(F)F)cc2-c2ccc(F)cc2)cc1 | 0.187
54 | O=c1c(O)c(-c2ccc(O)cc2O)oc2cc(O)cc(O)c12 [Morin] | -3.25
55 | CC[C@@]1(O)C(=O)OCc2c1cc1n(c2=O)Cc2cc3c(CN(C)C)c(O)ccc3nc2-1 [Topotecan hydrochloride hydrate] | -3.92
56 | O=C(O)COCCN1CCN(C(c2ccccc2)c2ccc(Cl)cc2)CC1 (stereo not drawn) [Cetirizine dihydrochloride] | 0.511
57 | COCCOc1cc2nc[nH]c(=O)c2cc1OCCOC | 0.343
58 | N=c1ccn2c(n1)O[C@H]1[C@H](O)[C@@H](CO)O[C@H]12 [Ancitabine hydrochloride] | -0.0397
59 | CN1[C@@H]2CC[C@H]1C[C@@H](OC(c1ccccc1)c1ccccc1)C2 [Benztropine mesylate] | 0.586
60 | O=CN(O)CCCP(=O)(O)O [Fosmidomycin sodium salt hydrate] | 0.0766
61 | COc1ccc(/C=C/c2nc(NCCCN(C)C)c3ccccc3n2)cc1 | 0.418
62 | NCCCCN [Putrescine dihydrochloride] | 0.0353
63 | CCN1CCCC1CNC(=O)c1cc(S(N)(=O)=O)ccc1OC (single isomer, unassigned; (-)) [(-)-Sulpiride] | 0.312
64 | CC(C)(NS(=O)(=O)c1ccc(Oc2ccc(F)cc2)cc1)C(=O)NO | 0.196
65 | O=C(NOCC1CC1)c1cc(Br)c(F)c(F)c1Nc1ccc(I)cc1Cl | 0.176
66 | CCN(CC)CCCCNc1ncc2cc(-c3c(Cl)cccc3Cl)c(NC(=O)NC(C)(C)C)nc2n1 | 0.403
67 | CN(C)C(=O)[C@H](O)[C@H](Cc1ccccc1)NC(=O)c1cc2cc(Cl)ccc2[nH]1 | 0.332
68 | Nc1ccc(CCNc2ncnc3c2ncn3C2OC(CO)C(O)C2O)cc1 (stereo not drawn) [N6-2-(4-Aminophenyl)ethyladenosine] | 0.338
69 | CC1=C(C(=O)O)N2C(=O)[C@@H](NC(=O)[C@H](N)c3ccccc3)[C@H]2SC1 [Cephalexin hydrate] | 0.038
70 | CN1C2CCCC1CC(NC(=O)c1nn(C)c3ccccc13)C2 (stereo not drawn) [Granisetron hydrochloride] | 0.333
71 | N[C@H](C(=O)O)[C@H](O)c1ccc(O)c(O)c1 | 0.419
72 | Cc1cn([C@H]2C[C@H](N=[N+]=[N-])[C@@H](CO)O2)c(=O)[nH]c1=O [3'-Azido-3'-deoxythymidine] | -0.184
73 | Cc1nc(C#Cc2cccnc2)cs1 [MTEP hydrochloride] | 0.691
74 | Clc1ccc(C(c2ccccc2Cl)C(Cl)Cl)cc1 (stereo not drawn) [1-(2-Chlorophenyl)-1-(4-chlorophenyl)-2,2-dichloroethane] | 0.237
75 | COc1cc2nc(N3CCCN(C)CC3)nc(NC3CCN(Cc4ccccc4)CC3)c2cc1OC | 0.186
76 | CCCc1nn(C)c2c(=O)[nH]c(-c3cc(S(=O)(=O)N4CCN(C)CC4)ccc3OCC)nc12 [Sildenafil citrate salt] | 0.123
77 | O=C1CCCC(=O)C1C(=O)c1ccc(C(F)(F)F)cc1[N+](=O)[O-] [Nitisinone] | 0.0147
78 | Cc1c(O)cccc1C(=O)N[C@@H](CSc1ccccc1)[C@H](O)CN1C[C@H]2CCCC[C@H]2C[C@H]1C(=O)NC(C)(C)C [Nelfinavir mesylate hydrate] | -0.54
